According to PubChem BioAssay (NCI):
Compounds without any hit were thinned out: in the full panel of roughly 83,000, 20% have a hit.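 48-hour exposure, single concentration, 96-well plates; percent growth endpoint where 0 means no net growth. Active: below 10.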 The source made the active and inactive calls.

Experiments:
Experiment in all cases: NCI-60 one-dose screen, 48 h (100 = growth as untreated, 0 = no growth, -100 = all killed)
Conditions in all cases: 10 µM unless noted
HCT-15 colon = system: HCT-15 colon
HT29 colon = system: HT29 colon
SNB-75 CNS = system: SNB-75 CNS
SNB-19 CNS = system: SNB-19 CNS
PC-3 prostate = system: PC-3 prostate
SK-MEL-5 melanoma = system: SK-MEL-5 melanoma
UACC-62 melanoma = system: UACC-62 melanoma
LOX IMVI melanoma = system: LOX IMVI melanoma
SK-MEL-28 melanoma = system: SK-MEL-28 melanoma
SK-MEL-2 melanoma = system: SK-MEL-2 melanoma
EKVX NSCLC = system: EKVX NSCLC
SN12C renal = system: SN12C renal
UO-31 renal = system: UO-31 renal
TK-10 renal = system: TK-10 renal
ACHN renal = system: ACHN renal
CAKI-1 renal = system: CAKI-1 renal
A498 renal = system: A498 renal
CCRF-CEM leukemia = system: CCRF-CEM leukemia
MOLT-4 leukemia = system: MOLT-4 leukemia

Measured: growth

C=C(C)[C@@H]1CC[C@]2(C(N)=O)CC[C@]3(C)[C@H](CC[C@@H]4[C@@]5(C)C/C(=C/c6ccco6)C(=O)C(C)(C)[C@@H]5CC[C@]43C)[C@@H]12
inactive: HCT-15 colon 86.9% | HT29 colon 98.5% | SNB-75 CNS 89.5% | SNB-19 CNS 94.5% | PC-3 prostate 75.7% | SK-MEL-5 melanoma 96.5% | UACC-62 melanoma 80.2% | LOX IMVI melanoma 88.4% | SK-MEL-28 melanoma 99.6% | SK-MEL-2 melanoma 99.5% | EKVX NSCLC 89.8% | SN12C renal 96.1% | UO-31 renal 84.4% | TK-10 renal 105% | ACHN renal 84.4% | CAKI-1 renal 59% | A498 renal 104% | CCRF-CEM leukemia 93.4% | MOLT-4 leukemia 79.7%

CSc1nc(NCCO)c(C#N)c(-c2cccc([N+](=O)[O-])c2)n1
inactive: HCT-15 colon 98.7% | HT29 colon 112% | SNB-75 CNS 72.8% | SNB-19 CNS 90.7% | PC-3 prostate 94.7% | SK-MEL-5 melanoma 97.2% | UACC-62 melanoma 87% | LOX IMVI melanoma 91.6% | SK-MEL-28 melanoma 112% | SK-MEL-2 melanoma 113% | EKVX NSCLC 88.9% | SN12C renal 90.4% | UO-31 renal 73.2% | TK-10 renal 120% | ACHN renal 93% | CAKI-1 renal 83.9% | A498 renal 72.6% | CCRF-CEM leukemia 99.1% | MOLT-4 leukemia 99%

N#Cc1c(-c2ccc(Cl)cc2)nc(N/N=C/c2cccc(Br)c2)nc1N1CCOCC1
active: HCT-15 colon 8.41% | A498 renal -10.8%
inactive: HT29 colon 29% | SNB-75 CNS 76.8% | SNB-19 CNS 107% | PC-3 prostate 61.2% | SK-MEL-5 melanoma 85.6% | UACC-62 melanoma 92.6% | LOX IMVI melanoma 79.8% | SK-MEL-28 melanoma 99.5% | SK-MEL-2 melanoma 94.5% | EKVX NSCLC 68.7% | SN12C renal 91.4% | UO-31 renal 51.2% | TK-10 renal 102% | ACHN renal 71.5% | CAKI-1 renal 73% | CCRF-CEM leukemia 50.3% | MOLT-4 leukemia 36.1%

N#C/C(=C\c1ccc(-c2ccc(Cl)c(Cl)c2)o1)c1nc(-c2ccco2)cs1
inactive: HCT-15 colon 34.6% | HT29 colon 88% | SNB-75 CNS 70.7% | SNB-19 CNS 100% | PC-3 prostate 95.8% | SK-MEL-5 melanoma 70.5% | UACC-62 melanoma 78.3% | LOX IMVI melanoma 93.9% | SK-MEL-28 melanoma 114% | SK-MEL-2 melanoma 108% | EKVX NSCLC 52.4% | SN12C renal 98.6% | UO-31 renal 69.2% | ACHN renal 94% | CAKI-1 renal 81.3% | A498 renal 94.2% | CCRF-CEM leukemia 94.1% | MOLT-4 leukemia 104%
active: TK-10 renal -7.19%

O=C(/C=C/c1cccc([N+](=O)[O-])c1)c1ccc(O)c(CN2CCN(c3cc4c(cc3F)c(=O)c(C(=O)O)cn4C3CC3)CC2)c1
active: HCT-15 colon -40.1% | HT29 colon -23.6% | LOX IMVI melanoma -93.5% | UO-31 renal -29.7% | ACHN renal 8.06% | CCRF-CEM leukemia 0.194% | MOLT-4 leukemia 2.37%
inactive: SNB-75 CNS 31.1% | SNB-19 CNS 47.2% | PC-3 prostate 18.4% | SK-MEL-5 melanoma 46.1% | UACC-62 melanoma 53% | SK-MEL-28 melanoma 46.4% | SK-MEL-2 melanoma 88.3% | EKVX NSCLC 52.8% | SN12C renal 32.5% | TK-10 renal 34.5% | CAKI-1 renal 42.3% | A498 renal 97.2%

Cc1nc(/N=C(\N)NC(=O)Nc2cccc([N+](=O)[O-])c2)sc1C
inactive: HCT-15 colon 30.1% | HT29 colon 42.8% | SNB-75 CNS 58.3% | SNB-19 CNS 90.1% | PC-3 prostate 77.1% | SK-MEL-5 melanoma 91.1% | UACC-62 melanoma 63.1% | LOX IMVI melanoma 71.7% | SK-MEL-28 melanoma 80.5% | SK-MEL-2 melanoma 88.1% | EKVX NSCLC 77.3% | SN12C renal 86.9% | UO-31 renal 83% | TK-10 renal 110% | ACHN renal 92% | CAKI-1 renal 58.3% | A498 renal 57.2% | CCRF-CEM leukemia 69.1% | MOLT-4 leukemia 51.5%

O=C(/C=C/c1cccc(Cl)c1)c1ccc(O)c(CN2CCN(c3cc4c(cc3F)c(=O)c(C(=O)O)cn4C3CC3)CC2)c1
inactive: HCT-15 colon 17.5% | SNB-75 CNS 28.7% | SNB-19 CNS 35.9% | PC-3 prostate 19.9% | SK-MEL-5 melanoma 24.5% | UACC-62 melanoma 34.9% | LOX IMVI melanoma 11.7% | SK-MEL-28 melanoma 58.8% | SK-MEL-2 melanoma 53.7% | EKVX NSCLC 55.7% | SN12C renal 18.9% | UO-31 renal 21.5% | TK-10 renal 48.1% | ACHN renal 27.7% | CAKI-1 renal 44.6% | A498 renal 25.9% | CCRF-CEM leukemia 25.1% | MOLT-4 leukemia 59.9%
active: HT29 colon 4.36%

COc1cccc(-c2nc3sccn3c2-c2ccnc(NCCNS(=O)(=O)c3ccc(F)cc3)c2)c1
active: SK-MEL-5 melanoma -53.1% | UACC-62 melanoma -9.01% | MOLT-4 leukemia 7.99%
inactive: HCT-15 colon 17.2% | HT29 colon 24% | SNB-75 CNS 22.9% | SNB-19 CNS 50.5% | PC-3 prostate 16.3% | LOX IMVI melanoma 25.1% | SK-MEL-28 melanoma 45.2% | SK-MEL-2 melanoma 21.3% | EKVX NSCLC 28.2% | SN12C renal 27.1% | UO-31 renal 16.7% | TK-10 renal 46.5% | ACHN renal 13% | CAKI-1 renal 18.4% | A498 renal 18.2% | CCRF-CEM leukemia 14.2%

CC1(C)CC[C@]2(C(=O)Nc3ccccn3)CC[C@]3(C)C(=CC[C@@H]4[C@@]5(C)C/C(=C/c6cccnc6)C(=O)C(C)(C)[C@@H]5CC[C@]43C)[C@H]2C1
active: SK-MEL-5 melanoma -14.8%
inactive: HCT-15 colon 18.9% | HT29 colon 25.1% | SNB-75 CNS 45.2% | SNB-19 CNS 63.8% | PC-3 prostate 19.9% | UACC-62 melanoma 34.1% | LOX IMVI melanoma 14.9% | SK-MEL-28 melanoma 48.2% | SK-MEL-2 melanoma 63.9% | EKVX NSCLC 42.5% | SN12C renal 32.6% | UO-31 renal 37.4% | ACHN renal 26.5% | CAKI-1 renal 36.3% | A498 renal 39.9% | CCRF-CEM leukemia 20.9% | MOLT-4 leukemia 13.2%

N=C(N)c1ccc(-c2ccc(-c3ccc4ccccc4c3)s2)s1
active: HCT-15 colon -82.4% | HT29 colon -60.5% | SNB-19 CNS -40.4% | UACC-62 melanoma -6.73% | LOX IMVI melanoma -56.6% | SN12C renal -62.2% | CCRF-CEM leukemia -27.8% | MOLT-4 leukemia -46.7%
inactive: SNB-75 CNS 89.3% | PC-3 prostate 71.9% | SK-MEL-5 melanoma 84.4% | SK-MEL-28 melanoma 92.8% | SK-MEL-2 melanoma 101% | EKVX NSCLC 51.8% | UO-31 renal 55.6% | ACHN renal 25.7% | CAKI-1 renal 59.2% | A498 renal 66.6%

Cn1c(O)c(N=NC(=O)c2cc(-c3ccccc3)on2)c2ccccc21
inactive: HCT-15 colon 101% | HT29 colon 105% | SNB-75 CNS 58.5% | SNB-19 CNS 98.2% | PC-3 prostate 103% | SK-MEL-5 melanoma 99.3% | UACC-62 melanoma 98.9% | LOX IMVI melanoma 92.2% | SK-MEL-28 melanoma 107% | SK-MEL-2 melanoma 95.3% | EKVX NSCLC 88.5% | SN12C renal 100% | UO-31 renal 88% | TK-10 renal 125% | ACHN renal 100% | CAKI-1 renal 90.4% | A498 renal 85.8% | CCRF-CEM leukemia 108% | MOLT-4 leukemia 105%

COc1ccc(CCNc2nc(SC)nc(-c3cccc([N+](=O)[O-])c3)c2C#N)cc1OC
inactive: HCT-15 colon 90.9% | HT29 colon 93.6% | SNB-75 CNS 61.8% | SNB-19 CNS 71.9% | PC-3 prostate 75.2% | SK-MEL-5 melanoma 88.2% | UACC-62 melanoma 80.8% | LOX IMVI melanoma 88.6% | SK-MEL-28 melanoma 91.8% | SK-MEL-2 melanoma 98.6% | EKVX NSCLC 80.5% | SN12C renal 84% | UO-31 renal 84.8% | TK-10 renal 112% | ACHN renal 72% | CAKI-1 renal 78% | A498 renal 94.8% | CCRF-CEM leukemia 98.7% | MOLT-4 leukemia 95%

N#CCCN=Nc1c(O)[nH]c2ccc(F)cc12
inactive: HCT-15 colon 101% | HT29 colon 110% | SNB-75 CNS 62.7% | SNB-19 CNS 101% | PC-3 prostate 95.2% | SK-MEL-5 melanoma 99.5% | UACC-62 melanoma 102% | LOX IMVI melanoma 94.5% | SK-MEL-28 melanoma 107% | SK-MEL-2 melanoma 101% | EKVX NSCLC 90.9% | SN12C renal 101% | UO-31 renal 80.6% | TK-10 renal 108% | ACHN renal 103% | CAKI-1 renal 84.8% | A498 renal 75.8% | CCRF-CEM leukemia 107% | MOLT-4 leukemia 103%

C=C(C)[C@@H]1CC[C@]2(C(=O)OC)CC[C@]3(C)[C@H](CC[C@@H]4[C@@]5(C)C/C(=C/c6cccc(I)c6)C(=O)C(C)(C)[C@@H]5CC[C@]43C)[C@@H]12
inactive: HCT-15 colon 99.3% | HT29 colon 107% | SNB-75 CNS 89.2% | SNB-19 CNS 94% | PC-3 prostate 96% | SK-MEL-5 melanoma 99% | UACC-62 melanoma 96.5% | LOX IMVI melanoma 91.9% | SK-MEL-28 melanoma 104% | SK-MEL-2 melanoma 103% | EKVX NSCLC 94.6% | SN12C renal 101% | UO-31 renal 85.2% | TK-10 renal 101% | ACHN renal 90.8% | CAKI-1 renal 82% | A498 renal 116% | CCRF-CEM leukemia 97.9% | MOLT-4 leukemia 95.8%

N#C/C(=C\c1ccc(-c2cc(C(F)(F)F)ccc2Cl)o1)c1nc(-c2ccco2)cs1
inactive: HCT-15 colon 103% | HT29 colon 101% | SNB-75 CNS 70% | SNB-19 CNS 95.2% | PC-3 prostate 99.5% | SK-MEL-5 melanoma 97.5% | UACC-62 melanoma 78.9% | LOX IMVI melanoma 99.5% | SK-MEL-28 melanoma 108% | SK-MEL-2 melanoma 103% | EKVX NSCLC 91.6% | SN12C renal 99% | UO-31 renal 87.9% | TK-10 renal 121% | ACHN renal 105% | CAKI-1 renal 86.2% | A498 renal 105% | CCRF-CEM leukemia 103% | MOLT-4 leukemia 101%

CC(C)(O)c1cn(CCCCN2C(=O)C(=O)c3ccccc32)nn1
inactive: HCT-15 colon 101% | HT29 colon 107% | SNB-75 CNS 68% | SNB-19 CNS 95.9% | PC-3 prostate 96.3% | SK-MEL-5 melanoma 99.7% | UACC-62 melanoma 98.1% | LOX IMVI melanoma 91.6% | SK-MEL-28 melanoma 113% | SK-MEL-2 melanoma 101% | EKVX NSCLC 93.7% | SN12C renal 102% | UO-31 renal 82.7% | TK-10 renal 108% | ACHN renal 104% | CAKI-1 renal 93.9% | A498 renal 71.7% | CCRF-CEM leukemia 101% | MOLT-4 leukemia 94.6%
